Assay outcomes (PubChem)
Env fusion inh: inhibitors of HIV Env-mediated cell fusion | AID 651610 | HeLa-JRFL Env/CEM21 cell fusion, luciferase | 360,000 compounds, 1.1% hits | inhibition, % at 12.3 µM;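 active means mean replicate inhibition score of at least 50 and every replicate individually at or above 50; inconclusive means only one of the two criteria met; inactive means mean below 50 and not all replicates reaching 50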;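 further: 0% = plate neutral controls and 100% = maraviroc near 300 nM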
CFTR F508del cor: correctors of CFTR F508del function in bronchial epithelial cells; AID 720511; activity (quench increase), % at 7.58 µM; 350,000 compounds, 0.36% hits; CFBE cells, YFP halide quenching; stimulated with forskolin plus potentiator P3; % fluorescence drop versus neutral controls;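 active means mean added fluorescence quench of at least 8% versus neutral control, with both replicates also reaching 8%; inconclusive means only one of the mean or replicate conditions met; inactive means mean below 8% and not both replicates reaching 8%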;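 further: cells transiently co-express mutant CFTR-F508del with the halide-sensitive YFP; corrector assay measuring rescue of mutant channel to the surface after 24 h compound exposure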
Wnt act: Wnt/beta-catenin pathway activation; 300,000 compounds, 1.2% hits; Wnt/beta-catenin reporter cell assay, activator, plate reader; activation, % at 9.35 µM; AID 743398; in the data active means activation above about 30%, passing the limit was not always enough; inconclusive means no clear call, values can overlap the other calls;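 further: 0% = neutral control wells and 100% = positive control wells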
INS-1E GSIS act: GLuc luminescence reporter in INS-1E cells, primary screen for activators of glucose-dependent secretion of insulin; INS-1E GLuc reporter insulin secretion, 2-3 h; activation, % at 16.6 µM; 370,000 compounds, 0.61% hits; AID 743287;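 active means lowest replicate activation of at least 40%, so every replicate reaches that level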;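 further: 0% = median of neutral control wells and 100% = median of IBMX positive control wells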
MITF TRPM1 HTS: increases MITF-driven TRPM1 promoter luciferase signal; SK-MEL-5 TRPM1-promoter luciferase, 24 h; % of positive control, neutral wells = 0; activation, % at 12.5 µM; 300,000 compounds, 0.75% hits;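 active means mean activation of at least 80% with every replicate also reaching 80%; inconclusive means mean reaches 80% but some replicate falls short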;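 further: 0% = neutral control wells and 100% = parthenolide positive control wells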
* marks the source's active call; other numbers are inactive results; u = inconclusive; x = no result shown; [ ] = another dose, or the depositor's remark. Rows were chosen to be rich in hits. Some 2.7% of all compounds tested hit in one or more screens of this group.

SMILES | Env fusion inh | CFTR F508del cor | Wnt act | INS-1E GSIS act | MITF TRPM1 HTS
COc1ccc(CCn2nnc(-c3ccc(NC(C)=O)c(Cl)c3)n2)cc1 | -71 | x | x | 81* | x
O=C1C(Cl)=C(NCCc2ccccc2)C(=O)c2ccccc21 | 6 | -8 | -3 | -38 | -62
CO[C@H]1CN(C)C(=O)c2cc(NC(C)=O)ccc2OC[C@H](C)N(C(=O)c2ccncc2)C[C@H]1C | -4[16.7 µM] | 8.4* | x | 10 | x
CCC(=O)NCCc1nc2cc(NC(=O)c3ccc(OC)cc3)ccc2n1C | -43 | x | x | 12 | 46
Brc1ccc2c(c1)C(C1=NCCN1)c1ccccc1CS2 (stereo not drawn) | 62* | 11* | -6 | 1 | 4
CC1(O)C(c2ccccc2)=Nc2ccccc21 (stereo not drawn) | -86 | 2 | 61* | x | x
C[C@@H]1CN([C@H](C)CO)S(=O)(=O)c2ccc(-c3cccc(F)c3)cc2O[C@@H]1CN(C)C | 10[16.7 µM] | 0 | x | 8 | x
CCn1ccnc1CN(C)C(=O)c1cc(COc2ccccc2SC)on1 | 0 | 1 | 23 | x | u
CC(=O)c1c(C)[nH]c(C(=O)Nc2ccc(C)c(S(=O)(=O)N(C)C)c2)c1C | -34 | -4 | 10 | -8 | 93*
Cc1ccc2cc(C#N)c(SCC(=O)N3CCCC3)nc2c1 | 19 | 3 | 33* | 7 | 67
C[C@H](CO)N1C[C@H](C)[C@@H](CN(C)Cc2ccc(Cl)c(Cl)c2)Oc2ccc(NS(=O)(=O)c3ccc(Cl)cc3)cc2C1=O | 13[16.7 µM] | 7 | x | -2 | x
Cc1ccc(OCCOC(=O)c2c(-c3ccccc3)noc2C)cc1 | 27 | 0 | -2 | 1 | 1
COc1cc2sc3ccc(-c4ccc5[nH]ccc5c4)cc3c(=O)c2cc1OC | -110 | 2 | 12 | 7 | 130*
Cc1cccc2c1-c1sc(C(=O)N3CCCCC3)cc1CO2 | -127 | -2 | 23 | -25 | 88*
O=C(/C=C/c1ccco1)Nc1nc(-c2ccccc2)cs1 | x | 0 | 37* | -10 | 54
O=C(O)c1ccc(N/N=C/c2ccc(-c3ccccc3)cc2)cc1 | -203 | -3 | 1 | 2 | 92*
C[C@@H]1CN([C@H](C)CO)C(=O)c2cc(NS(C)(=O)=O)ccc2O[C@@H]1CN(C)S(=O)(=O)c1cccs1 | x | 3 | x | 11 | x
C[C@@H](NC(=O)[C@@H]1[C@@H](CO)[C@@H]2Cn3c(ccc(-c4cccnc4)c3=O)[C@H]1N2C)c1ccccc1 | x | -2 | x | 6 | x
C[C@H]1CN([C@@H](C)CO)C(=O)Cc2cc(NC(=O)Nc3ccc(F)cc3)ccc2O[C@@H]1CN(C)CC1CCCCC1 | -7[16.7 µM] | -1 | x | -14 | x
COc1ccc(CN2CCC(C)(Oc3ccc4c(c3)OCO4)C2)c2ccccc12 (stereo not drawn) | 70* | -1 | 0 | -30 | x
CCc1n[nH]c(=S)n1/N=C/c1c(C)nn(-c2ccccc2)c1Cl | 31 | -1 | -7 | 36 | -28
CN1C(=O)c2cc(NS(C)(=O)=O)ccc2OC[C@H]2O[C@H](CC(=O)NCc3ccc(-c4ccccc4)cc3)CC[C@@H]21 | 3[16.7 µM] | x | x | -6 | x
O=C(Nc1ccc(F)c(Cl)c1)c1csc([C@@H]2C[C@H](O)[C@@H](CO)O2)n1 | -18 | 0 | -2 | 4 | x
O=C(CSc1nnc(-c2cccnc2)o1)Nc1ccccc1F | -274 | 2 | 40* | 19 | 52
CO[C@H]1CC[C@H]2CCN(C)C(=O)[C@H](C)CN(C)C(=O)c3cccc(C#N)c3OC[C@H]1O2 | 26[16.7 µM] | x | x | -2 | x
SMILES | Env fusion inh | CFTR F508del cor | Wnt act | INS-1E GSIS act | MITF TRPM1 HTS
Cc1cc(C)c(S(=O)(=O)N2CCN=C2c2ccccc2)cc1C | 82* | x | 3 | x | 7
CCCNC(=O)Nc1ccc2c(c1)C(=O)N(C)C[C@H](OC)[C@@H](C)CN(CCC(F)(F)F)[C@@H](C)CO2 | x | 2 | x | -16 | x
Cc1ccccc1C(=O)N=c1sccn1C | x | x | x | 5 | 6
O=C(Nc1ccc(SC(F)F)cc1)c1cccc2nc3ccccc3nc12 | -3 | x | 2 | 82* | -47
CSc1ccc(CN2CCC2(C)C(=O)Nc2cccc(NS(C)(=O)=O)c2)cc1 (stereo not drawn) | 76* | -2 | -4 | x | x
CCC(=O)Nc1ccc2c(c1)C(=O)N(C)[C@@H]1CC[C@@H](CC(=O)NCCc3ccccc3)O[C@@H]1CO2 | -7[16.7 µM] | -1 | x | -5 | x
CC(C)CC#Cc1ccc([C@H]2[C@@H](CO)N3C(=O)CN(C(=O)Nc4cc(F)ccc4F)C[C@@H]23)cc1 | x | 1 | x | -5 | x
CCCNC(=O)Nc1ccc2c(c1)C(=O)N(C)[C@H]1CC[C@H](CC(=O)NC)O[C@@H]1CO2 | -20[16.7 µM] | 2 | x | 11 | x
COC(=O)C[C@H]1C=C[C@H](NC(=O)c2ccccn2)[C@@H](CO)O1 | 72* | 0 | -6 | x | x
CCOC(=O)c1cc2c(C)n(-c3ccc(C)cc3)c(C)c2ccc1=O | -229 | x | x | x | -16
